Reference: the supplement of paper PMC3334620
In all, about 33,000 sequences were measured (“E-score (-0.5 to 0.5)”: median about -0.032, highest 2% from about 0.36 on). The sample as a whole holds a higher share of the highest values than the screen did.

molecular target: T1, Sko1 (UniProt Q02100); test: PBM E-score (8-mer binding enrichment) (E-score (-0.5 to 0.5)); higher = stronger / more preferred TF binding; settings: protein concentration: 200 nM; construct: GST-full length
T1 sequence: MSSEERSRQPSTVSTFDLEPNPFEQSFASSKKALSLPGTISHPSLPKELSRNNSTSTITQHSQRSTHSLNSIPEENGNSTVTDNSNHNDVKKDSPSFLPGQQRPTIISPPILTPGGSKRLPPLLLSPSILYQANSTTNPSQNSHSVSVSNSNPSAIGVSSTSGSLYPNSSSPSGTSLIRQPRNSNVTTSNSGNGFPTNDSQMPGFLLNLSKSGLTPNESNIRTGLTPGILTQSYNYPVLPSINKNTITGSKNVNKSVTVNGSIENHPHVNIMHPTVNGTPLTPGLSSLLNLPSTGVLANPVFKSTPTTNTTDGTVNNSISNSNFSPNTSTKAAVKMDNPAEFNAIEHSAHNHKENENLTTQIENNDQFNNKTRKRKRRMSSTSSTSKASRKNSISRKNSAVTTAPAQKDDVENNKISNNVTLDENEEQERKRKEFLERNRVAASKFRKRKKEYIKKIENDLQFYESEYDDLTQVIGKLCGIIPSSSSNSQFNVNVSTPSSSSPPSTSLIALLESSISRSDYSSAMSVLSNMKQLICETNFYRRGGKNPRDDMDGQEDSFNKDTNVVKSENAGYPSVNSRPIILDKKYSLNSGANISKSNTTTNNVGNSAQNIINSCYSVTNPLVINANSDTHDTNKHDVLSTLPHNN
How it was run: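 Using PURExpress in vitro transcription/translation, GST-tagged yeast transcription factors were made in full-length or DNA-binding-domain form. These were applied at about 100-200 nM to double-stranded universal all-10-mer Agilent arrays, and bound protein was detected with fluorescent anti-GST. Scans were normalised with masliner before the Universal PBM Analysis Suite assigned E-scores to ungapped eight-base words pooled with their reverse complements.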

| Sequence | PBM E-score |
| --- | --- |
| ATCTCTAC | 0.106 |
| ATGTCCAC | 0.116 |
| CGTGGGAA | 0.00507 |
| CGCAGATA | -0.00801 |
| ACTGGTTC | -0.132 |
| ATGACGGG | 0.338 |
| CTTTCATA | 0.257 |
| ACACGCAA | 0.376 |
| AACGTAGG | 0.336 |
| ATGCGTCG | 0.0928 |
| ATAACGTC | 0.425 |
| ATCATATA | 0.244 |
| ACGTATCC | 0.389 |
| GAAACACC | 0.02 |
| GCAAACGA | 0.136 |
| CCACGTGA | 0.339 |
| CGCGTGAC | 0.267 |
| CATATCCA | -0.129 |
| GTGCTTCA | 0.0642 |
| CCGACTGA | -0.162 |
| TAACGTTA | 0.302 |
| CGTCATGA | 0.471 |
| ATTCATCG | -0.0686 |
| CGAGTTCA | 0.00744 |
| TAATTCTA | 0.227 |

| Sequence | PBM E-score |
| --- | --- |
| ACCGTAAG | 0.123 |
| AGCGTGAT | 0.147 |
| ATTGACTA | -0.0436 |
| AATTGTGA | 0.233 |
| CCGTGACG | 0.396 |
| GCCACGGA | -0.215 |
| CCACGTCC | 0.109 |
| ATTCTATG | 0.0207 |
| CTGTTCGA | -0.13 |
| CCAACGTC | 0.236 |
| GCGTAAAC | 0.281 |
| ACCGTTCC | -0.0907 |
| CGACGTCA | 0.486 |
| ATCCACCG | -0.0573 |
| AGGTCACG | 0.0716 |
| ACACGTTC | 0.214 |
| AATCTAAC | 0.124 |
| CGCTGACC | -0.15 |
| GCGTATTA | 0.333 |
| GCAGAACC | -0.16 |
| ATCACTGG | 0.0306 |
| GCGATGAA | -0.0296 |
| TAACGCAA | 0.312 |
| GCGTGTAC | 0.227 |
| ATACATCG | 0.196 |

| Sequence | PBM E-score |
| --- | --- |
| GTCACGTA | 0.421 |
| AACGTCAT | 0.493 |
| AACTACGA | 0.198 |
| ACGTAACT | 0.459 |
| GCACCCGC | -0.0958 |
| ACCGTCAA | 0.00527 |
| AATGCGTA | 0.39 |
| AAATTCTG | 0.052 |
| TGCGTAAA | 0.404 |
| AACGTTCA | 0.0648 |
| CTTACGTC | 0.459 |
| CTCGTAAC | 0.253 |
| CAGTGACC | -0.18 |
| ACTCGTCT | -0.0567 |
| AATTACGC | 0.44 |
| GCGGAATA | 0.0622 |
| CCGTGTGA | -0.0471 |
| ATATAGAG | -0.151 |
| ACGTGTGG | 0.395 |
| CACCAATG | 0.00918 |
| ACGTATTA | 0.468 |
| CACAGTGC | -0.182 |
| CATCCCTC | -0.245 |
| GACGTCAC | 0.487 |
| TCCCGTCA | 0.218 |

| Sequence | PBM E-score |
| --- | --- |
| AAATTCGT | 0.339 |
| GGTCTGGA | -0.25 |
| TAGCTACA | 0.13 |
| ACACTACG | 0.368 |
| ATGACGAG | 0.462 |
| ATAACGGA | 0.0991 |
| CATAATAG | 0.116 |
| GATTCGTA | 0.251 |
| CCGCTCAC | -0.0552 |
| CCTCGTCC | -0.209 |
| ACAGCTGT | -0.245 |
| CCACCGAA | -0.00284 |
| AACGTCGA | 0.281 |
| ACTTTACG | 0.379 |
| CTCGTAAG | 0.243 |
| AGGACGTC | 0.363 |
| ACGTAAAG | 0.461 |
| ACGACGCC | 0.0289 |
| GGTGACGA | 0.422 |
| AAGTCGTG | 0.00032 |
| ACGTACAT | 0.449 |
| CCGTCGTA | 0.11 |
| CTTCGAAG | -0.208 |
| ACGTCGTC | 0.387 |
| GCCGTCAA | -0.081 |

| Sequence | PBM E-score |
| --- | --- |
| TGGTCACA | 0.0263 |
| CGTTGCAC | 0.11 |
| GATTACGC | 0.425 |
| ACGCGTCT | 0.192 |
| AAGATATT | 0.0367 |
| CGTAACAG | 0.374 |
| GAGCTACC | -0.212 |
| GCGTATCC | 0.142 |
| CTTACGAA | 0.275 |
| CCTCATTC | -0.0556 |
| AGTCATTA | 0.032 |
| CTGTTAGA | -0.0627 |
| CCACTGTC | -0.185 |
| CCAGAGAC | -0.251 |
| AACCCGTG | -0.216 |
| AGGGCCAG | -0.407 |
| TGCGCGAA | 0.169 |
| GGTGCGTA | 0.299 |
| GCGTCCAC | -0.0966 |
| CGAGTATA | -0.0254 |
| ATAACGAC | 0.241 |
| AGCGAAAC | 0.163 |
| GGTATACA | 0.0243 |
| CCTGACGA | 0.24 |
| ATTGCCAC | -0.11 |

| Sequence | PBM E-score |
| --- | --- |
| CGGAGAGA | -0.15 |
| CTTCAATA | 0.197 |
| ACTGAAGA | 0.0507 |
| ACGGTTTG | -0.104 |
| CGCCACAG | -0.198 |
| AACAGGGT | -0.192 |
| GCGTCAAC | 0.302 |
| ACGTGTCC | 0.318 |
| GTAGGGGA | -0.186 |
| CCAGCGTC | -0.229 |
| CCGTATGA | 0.135 |
| GAAGGAAC | -0.138 |
| CGCGACTA | -0.0528 |
| ACGTACTA | 0.426 |
| GAAACGAA | 0.115 |
| ACGTCTCG | 0.24 |
| ACCCGTAA | -0.00679 |
| TCATTGAA | 0.146 |
| AGGCACTA | -0.0926 |
| CCGAGATC | -0.237 |
| AGACGTCG | 0.21 |
| CATTGGTC | -0.282 |
| AGATATTC | 0.0644 |
| ATTCTTGC | 0.0625 |
| CACTACCA | -0.029 |

| Sequence | PBM E-score |
| --- | --- |
| CAAGTACC | -0.0542 |
| CATTACCC | -0.0584 |
| ACTTAAAA | 0.241 |
| GACGTAGC | 0.436 |
| GAAGTCGC | -0.139 |
| CGAGTCGC | -0.243 |
| ATTCGTCG | 0.22 |
| ACAAGGGT | -0.0251 |
| GCGGTCTA | 0.0211 |
| CACTGACC | -0.26 |
| ATACGTGA | 0.426 |
| ACTTAAGC | 0.032 |
| ACCCACGC | -0.0576 |
| ATAATTAC | 0.376 |
| CACATCAC | 0.154 |
| GACACGGC | -0.0578 |
| GACACGCC | 0.0381 |
| CGGTGGAA | -0.188 |
| ATTTCGAA | 0.247 |
| GCGTATAC | 0.365 |
| ACAACGTA | 0.416 |
| TAGTGGAA | -0.149 |
